Measurements as given in PubChem BioAssay (Tox21).
Results filed as inconclusive are left out. The source made the active and inactive calls. Unless noted, calls follow the shape of the dose curve; as a rule, active = well fitted curve in the direction sought with a large enough effect in the repeat runs; inconclusive = weak or mixed curves; inactive = no such curve, though single readings can be large; an effect the other way counts as inactive or inconclusive.

Key:
[1] = qHTS RealTime-Glo MT Cell Viability Assay in HEK293 cells - 0 hour (AID 1224880); also: top concentration of the series differs between compounds; nearly all actives have a fitted effect of over 45% in size
Procedure, shortened: (§1)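 Cells were seeded together with NanoLuc luciferase and a prosubstrate that viable cells reduce to a luciferase substrate. After a 5 h incubation at 37 C/5% CO2, compounds were added and luminescence was measured repeatedly during 40 h of treatment.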

[2] = A CellTox Green Cytotoxicity Assay to monitor cytotoxicity in HEK293 cells - 32 hour (AID 1224881); also: nearly all actives have a fitted effect of over 40% in size
Procedure, shortened: (§2)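 Nonlytic real-time cytotoxicity: HEK293 + CellTox Green reagent plated, 5 h preincubation, pintool compound addition (23 nL in DMSO), 37 C for 40 h, fluorescence measured at successive time points.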

[3] = A CellTox Green Cytotoxicity Assay to monitor cytotoxicity in HepG2 cells - 0 hour (AID 1224882); also: nearly all actives have a fitted effect of over 35% in size
Procedure, shortened: (§3)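 Read-out is fluorescence of a cyanine dye excluded from live cells that stains DNA of dead HepG2 cells, with signal proportional to cytotoxicity. Plates were read at 0, 8, 16, 24, 32 and 40 h after compound addition.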

[4] = A CellTox Green Cytotoxicity Assay to monitor cytotoxicity in HepG2 cells - 32 hour (AID 1224883); also: nearly all actives have a fitted effect of over 50% in size
Procedure, shortened: as §3

[5] = A CellTox Green Cytotoxicity Assay to monitor cytotoxicity in HEK293 cells - 8 hour (AID 1224884); also: nearly all actives have a fitted effect of over 35% in size
Procedure, shortened: as §2

[6] = qHTS RealTime-Glo MT Cell Viability Assay in HepG2 cells - 16 hour (AID 1224885); also: nearly all actives have a fitted effect of over 50% in size
Procedure, shortened: (§4)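 Viability was tracked continuously by NanoLuc luminescence from prosubstrate reduced by living HepG2 cells, at successive time points over 40 h of compound exposure. Cells with reagent were preincubated 5 h at 37 °C before compound addition.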

[7] = qHTS RealTime-Glo MT Cell Viability Assay in HEK293 cells - 24 hour (AID 1224886); also: top concentration of the series differs between compounds; nearly all actives have a fitted effect of over 50% in size
Procedure, shortened: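 Viability tracked continuously by luminescence as live cells reduce a prosubstrate for NanoLuc; HEK293 cells preincubated 5 h, compound-treated at 37 C, and read at 0, 8, 16, 24, 32 and 40 h.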

[8] = qHTS RealTime-Glo MT Cell Viability Assay in HEK293 cells - 8 hour (AID 1224887); also: top concentration of the series differs between compounds; nearly all actives have a fitted effect of over 50% in size
Procedure, shortened: as §1

[9] = A CellTox Green Cytotoxicity Assay to monitor cytotoxicity in HEK293 cells - 16 hour (AID 1224888); also: nearly all actives have a fitted effect of over 35% in size
Procedure, shortened: as §2

[10] = qHTS RealTime-Glo MT Cell Viability Assay in HepG2 cells - 0 hour (AID 1224889); also: nearly all actives have a fitted effect of over 50% in size
Procedure, shortened: as §4

[11] = A CellTox Green Cytotoxicity Assay to monitor cytotoxicity in HepG2 cells - 8 hour (AID 1224890); also: nearly all actives have a fitted effect of over 45% in size
Procedure, shortened: as §3

[12] = qHTS assay to identify small molecule antagonists of the estrogen receptor alpha (ER-alpha) signaling pathway using the BG1 cell line in the presence of 0.1 nM 17-beta-estradiol - cell viability counter screen (AID 1259241); also: nearly all actives have a fitted effect of over 40% in size
Procedure, shortened: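 Cytotoxicity counter-screen: live-cell protease activity measured by fluorescence (30 min reagent step) in the same wells. Cells were VM7Luc4E2 with endogenous ER-alpha and ERE-driven luciferase, treated 22 hr at 37C alongside 0.1 nM 17beta-estradiol final.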

[13] = qHTS assay to identify small molecule antagonists of the androgen receptor (AR) signaling pathway using the MDA cell line in the presence of 0.5 nM R1881 - cell viability counter screen (AID 1259242); also: nearly all actives have a fitted effect of over 45% in size
Procedure, shortened: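 Counter screen for cytotoxicity run in the same wells as the AR antagonist reporter screen: MDA-kb2 cells were treated 16 hr with test compounds and 0.5 nM R1881, then live-cell protease activity was measured by fluorescence.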

[14] = qHTS assay to identify small molecule phospholipidosis (PLD) inducers (AID 1259344; active = well fitted curve in the direction sought with a large enough effect; an effect the other way counts as inactive or inconclusive)
Procedure, shortened: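 Phospholipidosis is scored by imaging LipidTOX-stained pits in HepG2 cells exposed to compound for 24 h at 37 C; pit counts and integrated intensities per well and per cell serve as outputs.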

[15] = qHTS assay to identify small molecule HDAC inhibitors (AID 1259364); also: top concentration of the series differs between compounds; nearly all actives have a fitted effect of over 45% in size
Procedure, shortened: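 Luminescence from a cell-permeant luminogenic class I/II HDAC substrate reports endogenous deacetylase activity in intact HCT-116 cells treated with compounds for 2 h.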

[16] = qHTS assay to identify small molecule HDAC inhibitors - cell viability counter screen (AID 1259365)
Procedure, shortened: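 CellTiter-Glo luminescence (30 min, room temperature) reported viability after a 2 h compound exposure at 37 C. Cells: wild-type HCT-116, 1,500 per well, seeded the night before.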

[17] = qHTS assay to identify small molecule agonists of the sonic hedgehog signaling (Shh) pathway - cell viability counter screen (AID 1259366); also: nearly all actives have a fitted effect of over 50% in size
Procedure, shortened: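 Cytotoxicity counter screen: CellTiter-Fluor reagent added after 23 h compound exposure, then 1 h at 37C and fluorescence read. Cells were 3T3 Gli1-Luc, seeded 2,000 per well and dosed 4 h post-plating.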

[18] = qHTS assay to identify small molecule antagonists of the sonic hedgehog signaling (Shh) pathway - cell viability counter screen (AID 1259367); also: nearly all actives have a fitted effect of over 55% in size
Procedure, shortened: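 Cells: 3T3 Gli1-Luc, 2,000/well, 4 hr pre-incubation. Compounds in DMSO, then conditioned medium. Incubation 24 hr, 37C, 5% CO2. CellTiter-Fluor at 23 hr, 1 hr, fluorescence.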

[19] = target: Androgen receptor (Homo sapiens) (UniProt P10275); assay: qHTS assay to identify small molecule antagonists of the androgen receptor (AR) signaling pathway using the MDA cell line in the presence of 0.5 nM R1881 (AID 1259243); also: nearly all actives have a fitted effect of over 50% in size
Procedure, shortened: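 Luciferase luminescence is the read-out: compounds are tested for suppressing 0.5 nM R1881-driven MMTV reporter activity in MDA-kb2 cells after 16 hr at 37C.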

[20] = target: Estrogen receptor (Homo sapiens) (UniProt P03372); assay: qHTS assay to identify small molecule antagonists of the estrogen receptor alpha (ER-alpha) signaling pathway using the BG1 cell line in the presence of 0.1 nM 17-beta-estradiol (AID 1259244); also: nearly all actives have a fitted effect of over 50% in size
Procedure, shortened: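 Cells: VM7Luc4E2, endogenous ER-alpha, 4x ERE-luc stable. Pre-culture 5 d, phenol red-free, charcoal-stripped FBS. Plated 24 h, compound + E2 0.1 nM final, 22 h 37C/5% CO2. Readout ONE-Glo luminescence.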

Measured: Potency

Chain of Androgen receptor (Homo sapiens) (P10275 whole entry, looked up): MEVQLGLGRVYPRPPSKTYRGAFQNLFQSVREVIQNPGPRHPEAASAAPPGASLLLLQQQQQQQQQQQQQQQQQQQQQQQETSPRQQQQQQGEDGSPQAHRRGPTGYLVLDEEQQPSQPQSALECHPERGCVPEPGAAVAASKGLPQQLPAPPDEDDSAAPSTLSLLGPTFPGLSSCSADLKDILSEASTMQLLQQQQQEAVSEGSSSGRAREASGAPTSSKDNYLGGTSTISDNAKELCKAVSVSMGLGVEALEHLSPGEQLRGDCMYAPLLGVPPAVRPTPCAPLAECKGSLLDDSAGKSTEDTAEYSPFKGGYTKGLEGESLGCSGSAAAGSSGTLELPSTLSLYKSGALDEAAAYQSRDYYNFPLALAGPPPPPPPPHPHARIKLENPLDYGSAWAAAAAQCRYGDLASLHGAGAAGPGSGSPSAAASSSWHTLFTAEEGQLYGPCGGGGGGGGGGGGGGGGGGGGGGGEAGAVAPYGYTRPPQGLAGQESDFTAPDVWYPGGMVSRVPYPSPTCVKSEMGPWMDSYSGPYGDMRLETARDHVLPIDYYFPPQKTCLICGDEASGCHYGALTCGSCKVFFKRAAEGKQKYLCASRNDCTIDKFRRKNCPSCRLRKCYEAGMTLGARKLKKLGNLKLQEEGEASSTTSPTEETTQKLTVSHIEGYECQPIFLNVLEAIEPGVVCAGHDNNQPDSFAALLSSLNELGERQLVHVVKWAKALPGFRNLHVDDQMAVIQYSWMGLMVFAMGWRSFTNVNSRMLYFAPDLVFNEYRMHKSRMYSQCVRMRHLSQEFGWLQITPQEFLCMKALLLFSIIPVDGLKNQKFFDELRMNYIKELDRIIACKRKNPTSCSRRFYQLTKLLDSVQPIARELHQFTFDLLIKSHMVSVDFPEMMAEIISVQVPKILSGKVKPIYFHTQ
Chain of Estrogen receptor (Homo sapiens) (P03372 whole entry, looked up): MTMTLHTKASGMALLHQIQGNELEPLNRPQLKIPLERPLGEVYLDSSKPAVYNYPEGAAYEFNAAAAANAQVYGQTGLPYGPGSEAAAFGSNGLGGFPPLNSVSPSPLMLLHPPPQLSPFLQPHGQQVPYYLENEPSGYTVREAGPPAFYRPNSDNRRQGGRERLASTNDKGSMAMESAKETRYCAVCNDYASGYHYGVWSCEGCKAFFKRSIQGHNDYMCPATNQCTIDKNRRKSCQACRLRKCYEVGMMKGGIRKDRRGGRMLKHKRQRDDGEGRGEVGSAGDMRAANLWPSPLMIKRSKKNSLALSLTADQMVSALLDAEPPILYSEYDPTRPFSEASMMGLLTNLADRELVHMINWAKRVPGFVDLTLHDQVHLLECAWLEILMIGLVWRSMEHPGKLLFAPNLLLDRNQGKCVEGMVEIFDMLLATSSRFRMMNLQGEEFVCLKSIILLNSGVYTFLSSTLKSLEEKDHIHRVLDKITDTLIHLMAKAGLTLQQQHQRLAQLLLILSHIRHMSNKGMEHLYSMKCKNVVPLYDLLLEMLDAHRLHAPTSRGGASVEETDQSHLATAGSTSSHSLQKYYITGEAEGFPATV

COc1ccc(CN2CCNCC2)c(OC)c1OC
inactive: [1] | [2] | [3] | [4] | [5] | [6] | [7] | [8] | [9] | [10] | [11] | [12] | [13] | [14] | [15] | [16] | [17] | [18]

C/C(=N\NC(=O)Nc1cc(F)cc(F)c1)c1ncccc1C(=O)O
inactive: [1] | [2] | [3] | [4] | [5] | [6] | [7] | [8] | [9] | [10] | [11] | [12] | [13] | [15] | [16] | [17] | [18]

O=C(Cl)c1ccccc1
inactive: [1] | [2] | [3] | [4] | [5] | [6] | [7] | [8] | [9] | [10] | [11] | [12] | [13] | [15] | [16] | [17] | [18]

CC(=O)CN(CC(C)=O)N=O
inactive: [1] | [2] | [3] | [4] | [5] | [6] | [7] | [8] | [9] | [10] | [11] | [12] | [13] | [15] | [16] | [17] | [18]

CNC(=O)NC(O)C(Cl)(Cl)Cl (configuration not stated)
inactive: [1] | [2] | [3] | [4] | [5] | [6] | [7] | [8] | [9] | [10] | [12] | [13] | [19] | [20] | [14] | [16] | [17] | [18]

CN(C)CCc1c[nH]c2cccc(OP(=O)(O)O)c12
inactive: [1] | [2] | [3] | [4] | [5] | [6] | [7] | [8] | [9] | [10] | [11] | [13] | [14] | [16] | [17] | [18]

O=C1CC(=O)NC(=O)N1
inactive: [1] | [2] | [3] | [4] | [5] | [6] | [7] | [8] | [9] | [10] | [11] | [12] | [13] | [15] | [17] | [18]

CCOc1cc(OP(=S)(OC)OC)nc(CC)n1
inactive: [1] | [2] | [3] | [4] | [5] | [6] | [7] | [8] | [9] | [10] | [11] | [12] | [13] | [15] | [17] | [18]

CCCCCCCCSC(=O)Oc1cc(Cl)nnc1-c1ccccc1
inactive: [1] | [2] | [3] | [4] | [5] | [6] | [7] | [8] | [9] | [10] | [11] | [12] | [13] | [15] | [16] | [17] | [18]
